The results in this text go back to PubChem BioAssay (Tox21).

Values without a mark were called inactive. Records with an inconclusive call do not appear. Active and inactive are the calls of the source. Unless noted, the call rests on the fitted dose curve; in most records, active means well fitted curve in the direction sought with a large enough effect in the repeat runs; inconclusive means weak or mixed curves; inactive means no such curve, though single readings can be large; an effect the other way counts as inactive or inconclusive.

Experiment [1] can be described thus: qHTS assay to identify small molecule antagonists of the sonic hedgehog signaling (Shh) pathway (AID 1259369; calls by dose curve; further: nearly all actives have a fitted effect of over 45% in size; further: potency means the concentration at half of the fitted maximal effect). An outline of the steps: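 Conditioned medium drives Shh signalling in 3T3Gli1-Luc cells; compounds in DMSO co-applied, 24hr at 37 C, then luciferase luminescence.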
Experiment [2] can be described thus: qHTS assay to identify small molecule agonists of the androgen receptor (AR) signaling pathway in the presence of an antagonist - cell viability counter screen (AID 1259379). Further: nearly all actives have a fitted effect of over 25% in size. Further: potency means the concentration at half of the fitted maximal effect. An outline of the steps:
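A CellTiter-Fluor read-out measured viability of MDA-kb2 reporter cells (MMTV promoter with AR and GR response elements). Treatment: nilutamide 3.0uM final with compounds at 15 concentrations, 16 hr, 37C, 0% CO2.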
(In general: Quantitative high-throughput screening tests each substance at several concentrations.)

The nature of experiment [3]: qHTS assay to identify small molecule agonists of the estrogen receptor beta (ER-beta) signaling pathway - cell viability counter screen (AID 1259380). Further: nearly all actives have a fitted effect of over 30% in size. Further: potency means the concentration at half of the fitted maximal effect. The essentials:
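Cells used were ER-beta-UAS-bla HEK293T in medium with 2% charcoal-stripped FBS. They were treated for 16 hr at 37C. Viability came from CellTiter-Glo luminescence.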

Experiment [4] can be described thus: qHTS assay to identify small molecule antagonists of the estrogen receptor beta (ER-beta) signaling pathway - cell viability counter screen (AID 1259382). Further: series mostly up to about 92 µM; nearly all actives have a fitted effect of over 55% in size. An outline of the steps: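 Agonist-stimulated (1nM E2) ER-beta-UAS-bla HEK293T cells are incubated with library compounds for 16 hr at 37C. Cell viability is then assessed in the reporter-assay wells by adding CellTiter-Glo and reading luminescence after 30 min.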

A short description of experiment [5]: qHTS assay to identify small molecule agonists or antagonists of the thyroid stimulating hormone receptor (TSHR) signaling pathway - wild type cell line counter screen (AID 1259384; calls by dose curve). An outline of the steps: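 Wild-type Hek293 cells, 800/well, 18 h at 37C, then compound with Ro20-1724 for 30 min RT. cAMP by HTRF (cAMP-d2/anti-cAMP cryptate), 1 h RT, fluorescence read. 15 concentrations, triplicates.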

Experiment [6] has as its target Thyrotropin receptor (Homo sapiens) (UniProt P16473). As to the kind of experiment: qHTS assay to identify small molecule antagonists of the thyroid stimulating hormone receptor (TSHR) signaling pathway (AID 1259385; calls by dose curve; further: nearly all actives have a fitted effect of over 20% in size). The essentials: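 TSHR-HEK293 cells (800/well) plated 18 h, then compounds with Ro20-1724 and TSH at 1.5 ng/mL final, 30 min at room temperature. cAMP quantified by HTRF (cAMP-d2/anti-cAMP-cryptate, 1 h); 15 concentrations in triplicate.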

The nature of experiment [7]: qHTS assay to identify small molecule agonists of the estrogen receptor alpha (ER-alpha) signaling pathway in the presence of an antagonist - cell viability counter screen (AID 1259386).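 Further: series mostly up to about 92 µM; cells exposed to compounds for 22 h at 37 °C before the viability read; nearly all actives have a fitted effect of over 30% in size.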 The essentials: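 ICI-182,780 at 10.0nM final accompanies the compound titration (15 concentrations, 22hr, 37C) on VM7Luc4E2 cells. The CellTiter-Fluor fluorescence readout runs in the same wells as the luciferase assay.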

Experiment [8] has as its target Progesterone receptor (Homo sapiens) (UniProt P06401). As to the kind of experiment: qHTS assay to identify small molecule antagonists of the progesterone receptor (PR) signaling pathway (AID 1346795; active means well fitted inhibition curve with a large enough effect in the signal ratio in the repeat runs, not every such curve was filed as active; the % refers to the signal ratio). An outline of the steps: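 After 6 hr plating at 37C in 2% stripped-serum medium, PR-UAS-bla HEK293T cells got compounds, then 1 nM R5020. Sixteen hours later, LiveBLAzer substrate was applied for 2 hr at room temperature and fluorescence was recorded.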

Experiment [9] can be described thus: qHTS assay to identify small molecule antagonists of the progesterone receptor (PR) signaling pathway - cell viability counter screen (AID 1346798). Further: series mostly up to about 92 µM; nearly all actives have a fitted effect of over 50% in size. The essentials: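 Viability was determined by ATP-based luminescence (CellTiter-Glo) in PR-UAS-bla HEK293T cells cultured in 2% charcoal-stripped serum and incubated 16 hr with compounds under R5020 stimulation.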

Experiment [10] in a line: qHTS assay to identify small molecule agonists of the TGF-beta/Smad signaling pathway - cell viability counter screen (AID 1346829). Further: top concentration of the series differs between compounds; nearly all actives have a fitted effect of over 45% in size. The essentials:
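After overnight seating at 37 C and 5% CO2, reporter cells got compounds for 5 hr and FRET substrate for 2 hr; cell viability then came from CellTiter-Glo luminescence.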

Experiment [11] can be described thus: qHTS assay to identify small molecule agonists of the TGF-beta/Smad signaling pathway (AID 1346859; active means well fitted activation curve with a large enough effect in the signal ratio in the repeat runs, not every such curve was filed as active; the % refers to the signal ratio; further: series mostly up to about 77 µM). An outline of the steps:
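Dual-wavelength fluorescence (460/530 nm emission) quantified beta-lactamase expression under the Smad binding element in HEK 293T cells following 5 hr compound treatment at 37 C.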

Experiment [12] has as its target Thyrotropin-releasing hormone receptor (Homo sapiens) (UniProt P34981). As to the kind of experiment: qHTS assay to identify small molecule antagonists of the thyrotropin-releasing hormone receptor (TRHR) signaling pathway (AID 1346877; active means well fitted inhibition curve with a large enough effect in the repeat runs, not every such curve was filed as active; further: series mostly up to about 51 µM). An outline of the steps: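 Screening used HEK293 cells engineered with TRHR, with a brief 5 min room-temperature compound exposure preceding addition of TRH to 1 nM. The read-out was kinetic calcium-dye fluorescence, concentration-response from 15 doses in triplicate.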

The target of experiment [13] is Progesterone receptor (Homo sapiens) (UniProt P06401). As to the kind of experiment: qHTS assay to identify small molecule agonists of the progesterone receptor (PR) signaling pathway (AID 1346784; calls by dose curve; further: nearly all actives have a fitted effect of over 30% in size). The essentials:
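The screen uses PR-UAS-bla HEK 293T cells in charcoal-stripped serum (2%). Compounds are applied for 16 hr at 37C after a 6 hr pre-incubation, and reporter activity is detected with a FRET beta-lactamase substrate after 2 hr at room temperature.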

Experiment [14] in a line: qHTS assay to identify small molecule agonists of the progesterone receptor (PR) signaling pathway - cell viability counter screen (AID 1346799; calls by dose curve; further: nearly all actives have a fitted effect of over 45% in size). An outline of the steps: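 Viability was scored by ATP luminescence (CellTiter-Glo, 30 min, room temperature) in the same wells used for the reporter readout, after 16 hr compound exposure of PR-UAS-bla HEK293T cells.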
In experiment [15] the target is Thyrotropin-releasing hormone receptor (Homo sapiens) (UniProt P34981). As to the kind of experiment: qHTS assay to identify small molecule agonists of the thyrotropin-releasing hormone receptor (TRHR) signaling pathway (AID 1346891; calls by dose curve;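 further: HEK293 cells expressing TRHR with calcium dye readout; series mostly up to about 58 µM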). An outline of the steps:
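Kinetic fluorescence (3 min, 1 s intervals) reported intracellular calcium after compound transfer onto TRHR-Hek293 cells pre-loaded with dye for 2 h at 37 °C.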

The target in experiment [16] is Estrogen receptor (Homo sapiens) (UniProt P03372). As to the kind of experiment: qHTS assay to identify small molecule agonists of the estrogen receptor alpha (ER-alpha) signaling pathway in the presence of an antagonist (AID 1259383; calls by dose curve; further: top concentration of the series differs between compounds; nearly all actives have a fitted effect of over 15% in size). The essentials:
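Using VM7Luc4E2 cells seeded 24hr before treatment, antagonist ICI-182,780 (10.0nM final) was added, followed by compounds at 15 concentrations. Plates incubated 22hr; ONE-Glo luminescence quantified reporter activity.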

The nature of experiment [17]: qHTS assay to identify small molecule antagonists of the TGF-beta/Smad signaling pathway - cell viability counter screen (AID 1346824). Further: nearly all actives have a fitted effect of over 50% in size. The essentials: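 SBE-bla HEK 293T cells, incubated overnight, then compound plus 0.25 ng/mL TGF-beta1 (stock added) for 5 hr at 37 C. Viability was read in the same wells by CellTiter-Glo luminescence after 30 min at room temperature.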

Chain of Estrogen receptor (Homo sapiens) (P03372 whole entry, looked up): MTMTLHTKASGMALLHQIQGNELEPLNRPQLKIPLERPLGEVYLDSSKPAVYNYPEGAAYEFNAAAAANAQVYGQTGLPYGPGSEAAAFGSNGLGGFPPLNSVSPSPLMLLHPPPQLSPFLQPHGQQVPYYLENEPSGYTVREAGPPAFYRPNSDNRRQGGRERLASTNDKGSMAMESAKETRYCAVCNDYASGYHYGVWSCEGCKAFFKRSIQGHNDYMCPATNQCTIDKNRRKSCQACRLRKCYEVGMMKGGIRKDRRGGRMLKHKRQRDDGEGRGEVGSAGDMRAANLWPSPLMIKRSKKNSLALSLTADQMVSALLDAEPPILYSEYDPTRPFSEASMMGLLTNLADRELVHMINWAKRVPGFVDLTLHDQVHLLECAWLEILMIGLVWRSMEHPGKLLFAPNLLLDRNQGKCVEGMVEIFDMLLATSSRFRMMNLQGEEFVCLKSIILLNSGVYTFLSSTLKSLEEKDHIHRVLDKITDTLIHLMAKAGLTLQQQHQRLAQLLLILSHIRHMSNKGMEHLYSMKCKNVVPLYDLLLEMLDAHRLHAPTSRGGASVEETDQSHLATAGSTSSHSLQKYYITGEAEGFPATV
Chain of Progesterone receptor (Homo sapiens) (P06401 whole entry, looked up): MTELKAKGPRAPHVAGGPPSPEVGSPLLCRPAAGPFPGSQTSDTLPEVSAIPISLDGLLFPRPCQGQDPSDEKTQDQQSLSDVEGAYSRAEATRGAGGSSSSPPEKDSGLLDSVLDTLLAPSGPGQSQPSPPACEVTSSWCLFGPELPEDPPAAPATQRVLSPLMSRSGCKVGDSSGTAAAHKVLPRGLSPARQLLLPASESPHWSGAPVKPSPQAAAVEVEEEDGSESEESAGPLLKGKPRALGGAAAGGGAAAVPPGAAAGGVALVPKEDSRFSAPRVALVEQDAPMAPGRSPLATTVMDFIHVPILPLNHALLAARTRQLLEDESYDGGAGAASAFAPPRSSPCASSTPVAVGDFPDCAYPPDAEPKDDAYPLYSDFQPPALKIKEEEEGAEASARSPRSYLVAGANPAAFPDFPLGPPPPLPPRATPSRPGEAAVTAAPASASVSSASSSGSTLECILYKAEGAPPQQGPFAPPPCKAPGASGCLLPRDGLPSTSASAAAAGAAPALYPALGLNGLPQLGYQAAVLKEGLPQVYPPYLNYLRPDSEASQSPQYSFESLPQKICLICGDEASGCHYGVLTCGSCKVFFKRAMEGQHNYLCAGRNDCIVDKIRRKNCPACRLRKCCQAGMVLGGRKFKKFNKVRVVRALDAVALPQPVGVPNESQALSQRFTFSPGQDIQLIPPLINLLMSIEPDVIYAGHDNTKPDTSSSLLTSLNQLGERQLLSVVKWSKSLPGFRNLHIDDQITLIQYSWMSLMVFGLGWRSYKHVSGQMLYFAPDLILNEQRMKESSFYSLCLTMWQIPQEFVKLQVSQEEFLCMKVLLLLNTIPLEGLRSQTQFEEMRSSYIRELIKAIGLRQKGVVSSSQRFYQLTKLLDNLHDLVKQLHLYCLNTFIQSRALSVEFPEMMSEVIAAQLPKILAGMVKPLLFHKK
Chain of Thyrotropin receptor (Homo sapiens) (P16473 whole entry, looked up): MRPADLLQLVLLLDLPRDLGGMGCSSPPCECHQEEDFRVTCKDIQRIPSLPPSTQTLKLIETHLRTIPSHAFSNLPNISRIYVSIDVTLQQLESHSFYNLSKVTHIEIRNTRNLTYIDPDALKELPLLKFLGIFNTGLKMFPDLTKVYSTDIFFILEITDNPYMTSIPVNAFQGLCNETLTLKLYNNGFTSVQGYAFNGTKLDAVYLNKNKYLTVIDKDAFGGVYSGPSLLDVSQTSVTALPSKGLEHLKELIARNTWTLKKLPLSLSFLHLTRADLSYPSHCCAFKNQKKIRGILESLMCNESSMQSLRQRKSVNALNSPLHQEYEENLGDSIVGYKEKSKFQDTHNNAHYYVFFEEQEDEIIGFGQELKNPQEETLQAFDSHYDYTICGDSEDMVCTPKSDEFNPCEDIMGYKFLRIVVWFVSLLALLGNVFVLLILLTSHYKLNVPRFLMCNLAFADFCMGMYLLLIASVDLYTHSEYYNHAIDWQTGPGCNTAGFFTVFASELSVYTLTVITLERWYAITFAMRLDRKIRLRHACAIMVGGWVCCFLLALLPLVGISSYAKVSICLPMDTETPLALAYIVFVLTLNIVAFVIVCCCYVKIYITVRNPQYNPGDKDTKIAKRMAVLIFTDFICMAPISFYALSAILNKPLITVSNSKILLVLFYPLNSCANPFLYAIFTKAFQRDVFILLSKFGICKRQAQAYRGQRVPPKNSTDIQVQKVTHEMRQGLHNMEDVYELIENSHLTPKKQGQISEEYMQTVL
Chain of Thyrotropin-releasing hormone receptor (Homo sapiens) (P34981 whole entry, looked up): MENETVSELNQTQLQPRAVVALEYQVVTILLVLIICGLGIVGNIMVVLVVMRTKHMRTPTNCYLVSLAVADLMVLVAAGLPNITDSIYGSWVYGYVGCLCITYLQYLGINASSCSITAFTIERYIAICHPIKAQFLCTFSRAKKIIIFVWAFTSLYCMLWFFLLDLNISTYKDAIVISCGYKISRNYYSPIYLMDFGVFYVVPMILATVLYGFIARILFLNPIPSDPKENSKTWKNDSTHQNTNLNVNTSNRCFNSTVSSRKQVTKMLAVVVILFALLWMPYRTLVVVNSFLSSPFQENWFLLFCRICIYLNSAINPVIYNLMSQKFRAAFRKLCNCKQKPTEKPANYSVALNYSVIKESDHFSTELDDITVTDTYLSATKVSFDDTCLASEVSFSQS

Take `CCCCCCCC/C=C\CCCCCCCC(=O)OCC`: the Potency result in experiment [1], in experiment [2], in experiment [3], in experiment [4], in experiment [5] and in experiment [6] was “inactive” in each case. For the same molecule, the Potency result in experiment [7], in experiment [8], in [9] and in [11] was “inactive” throughout. In addition, the result in [10] and in experiment [12] was inactive.
`COC(=O)c1ccc(I)cc1S(=O)(=O)NC(=O)Nc1nc(C)nc(OC)n1`: the Potency result in experiment [1], in [2], in experiment [3], in experiment [4], in [5] and in [6] was “inactive” each time. Moreover, the Potency result in [7], in [13], in experiment [8], in experiment [9], in experiment [14] and in experiment [11] was “inactive” each time. In addition, in [15], the Potency entry was “inactive”. The molecule was classed as inactive in [10] and in experiment [12].
`C=CC(=O)OCCOCCOC(=O)C=C`: the results for the Potency in [1], in experiment [2] and in experiment [3] were 4.88 µM (active), 61.4 µM (active) and 24.4 µM (active), respectively. For the same molecule, the Potency result in experiment [16], in experiment [6] and in experiment [11] was “inactive” each time. Besides, the outcome in [10] and in experiment [12] was inactive.
As for `CC(=O)[O][Al]`, the Potency entry in [1], in experiment [2], in experiment [3], in experiment [5], in experiment [14] and in experiment [17] was “inactive” throughout. Further, in experiment [11], the Potency entry was “inactive”. Moreover, the result in [10] was inactive.
Turning to `Cc1ccc(C(C)OC(=O)C2(C)CCC(C(=O)O)C2(C)C)cc1` (stereo not drawn), the Potency result in experiment [1], in [2], in experiment [3], in [4], in experiment [6] and in [7] was “inactive” in each case. In addition, the Potency entry in [17] and in [11] was “inactive” in each case. Further, the outcome in [10] was inactive.
On to `CCCCC/C=C\C/C=C\CCCCCCCC(=O)NC(C)c1ccccc1` (stereo not drawn), for which the Potency in experiment [1] is 13.3 µM (active). Also, the Potency result in experiment [2], in experiment [4], in experiment [16], in experiment [5] and in [17] was “inactive” each time. For the same molecule, the molecule was called inactive in experiment [10] and in [12].
As to `CC(=O)c1cccc([N+](=O)[O-])c1`, the Potency result in experiment [1], in experiment [2], in [3], in [16], in experiment [7] and in experiment [13] was “inactive” in each case. Further, the Potency entry in experiment [8], in experiment [9], in experiment [14], in [17], in [11] and in [15] was “inactive” throughout. The call in [10] and in experiment [12] was inactive.
`O=C(NCCO[N+](=O)[O-])c1cccnc1`: the Potency result in experiment [1], in experiment [2], in experiment [3], in experiment [5], in [6] and in [7] was “inactive” in each case. The Potency result in [13], in experiment [8], in [9], in experiment [14], in experiment [17] and in experiment [15] was “inactive” each time. Further, the molecule was called inactive in [10] and in experiment [12].
Consider `N=c1ccn2c(n1)O[C@H]1[C@H](O)[C@@H](CO)O[C@H]12`, for which the Potency result in [1], in experiment [2], in experiment [3], in experiment [16], in [6] and in experiment [7] was “inactive” throughout. Besides, the Potency entry in experiment [13], in experiment [8], in [9] and in experiment [17] was “inactive” each time. Further, in experiment [10], the molecule was classed as inactive.
On to `CCCCc1ncc(/C=C(\Cc2cccs2)C(=O)O)n1Cc1ccc(C(=O)O)cc1`, for which the Potency result in experiment [1], in experiment [2], in experiment [3], in experiment [4], in [5] and in [6] was “inactive” throughout. The Potency result in experiment [7], in experiment [13], in [9], in experiment [14], in experiment [17] and in experiment [11] was “inactive” throughout. In addition, the outcome in experiment [10] and in [12] was inactive.
